ALDH1A1 block: inhibitors of human aldehyde dehydrogenase 1A1 | P00352 | Purified ALDH1A1, NADH fluorescence, propionaldehyde substrate | Potency, µM (highest dose often 75.3 µM), for inactives: top-dose activity, negative = inhibition, most hits filed as inhibitors | hit rate 7.3% among 220,000;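 note: potency is the fitted concentration of half-maximal effect; plate controls were no enzyme wells and a reference inhibitor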
Target sequence (P00352 whole entry, looked up): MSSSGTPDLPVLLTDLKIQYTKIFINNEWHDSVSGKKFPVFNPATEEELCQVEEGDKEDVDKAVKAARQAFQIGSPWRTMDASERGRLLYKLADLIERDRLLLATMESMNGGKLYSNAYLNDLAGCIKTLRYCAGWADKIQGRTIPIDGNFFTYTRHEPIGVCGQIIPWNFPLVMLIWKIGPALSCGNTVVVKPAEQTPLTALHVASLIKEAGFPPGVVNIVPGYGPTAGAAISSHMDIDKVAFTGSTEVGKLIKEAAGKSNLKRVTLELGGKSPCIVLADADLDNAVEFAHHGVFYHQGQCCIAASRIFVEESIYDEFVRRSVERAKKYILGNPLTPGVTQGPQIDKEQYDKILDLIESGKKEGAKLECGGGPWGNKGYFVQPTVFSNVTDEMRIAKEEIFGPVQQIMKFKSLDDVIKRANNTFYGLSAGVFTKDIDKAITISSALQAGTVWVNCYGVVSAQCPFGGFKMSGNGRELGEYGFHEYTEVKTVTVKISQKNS
KDM4E inh: blocks human JMJD2E demethylase activity. B2RXH2. JMJD2E catalytic domain, FDH-coupled NADH fluorescence (FDH is formaldehyde dehydrogenase). Potency, µM (doses to about 57.1 µM), for the others: at the highest dose activity change, negative = inhibition, hits mostly inhibitors. hit rate 1.6% among 230,000;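 note: potency is the fitted concentration of half-maximal effect; 0% = wells with enzyme and -100% = buffer wells without enzyme; nearly all actives have a fitted effect of over 50% in size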
HPGD block: inhibitors of human 15-hydroxyprostaglandin dehydrogenase (HPGD). P15428. purified HPGD, NADH fluorescence kinetic, PGE2 substrate. Potency, µM, without a hit: at the top dose activity change, negative = inhibition, hits mostly inhibitors. hit rate 4.3% among 150,000. AID 894; note: potency is the fitted concentration of half-maximal effect
Target sequence (P15428 whole entry, looked up): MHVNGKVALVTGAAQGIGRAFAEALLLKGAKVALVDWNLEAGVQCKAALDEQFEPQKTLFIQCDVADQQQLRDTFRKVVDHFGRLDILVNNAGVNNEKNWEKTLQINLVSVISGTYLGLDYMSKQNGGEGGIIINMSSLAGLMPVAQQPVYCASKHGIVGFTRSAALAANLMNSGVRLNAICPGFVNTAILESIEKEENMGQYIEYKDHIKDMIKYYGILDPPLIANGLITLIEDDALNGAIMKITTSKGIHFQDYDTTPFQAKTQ
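NADH formation kinetics: reaction with 30 uM PGE2 and 1 mM NAD+ (final), 20 nM enzyme, Tris-HCl pH 8 with Tween 20, after 15 min compound preincubation at room temperature. Fluorescence change, last versus first of five reads.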
PNC assembly inh: inhibitors of perinucleolar compartment assembly; AID 2417; PC3M PTB-GFP, PNC prevalence imaging, 16 h; stronger effect = lower value; activity change (PNC), negative = inhibition, % at 10 µM; hit rate 3.1% among 140,000;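 active = readout at or below -70, meaning at least 70% loss of cells showing the perinucleolar compartment, a nuclear body marking cancer cells; inconclusive = readout between -30 and a set limit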;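 note: plate controls were DMSO wells for no effect and camptothecin positive control wells for full effect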
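Read-out is percentage of cells bearing a perinucleolar compartment, from automated 20x imaging of fixed, Hoechst-stained PC3M PTB-GFP cells. Cells were seeded 4 h, then exposed 16 h to compound (23 nl of library stock) in duplicate plates.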
* = called active by the depositor; ? = inconclusive; nt = not tested or not shown; [ ] = remark or other dose. Compounds with a hit are over-represented: about 11% of the library has one in this group of screens. Unless noted, calls come from the whole dose curve; as a rule, active = well fitted inhibition curve with a large enough effect (not every such curve was filed as active); inconclusive = small, poorly fitted or top-dose-only effect, or another doubt; inactive = no such curve, though single readings can be large or run the other way. Unless noted, % is set by controls: 0 for no effect and ±100 for the full control effect.

SMILES | ALDH1A1 block | KDM4E inh | HPGD block | PNC assembly inh
O=c1cc(-c2ccccc2F)oc2ccccc12 | -2.3% | -15.1% | 12.6µM* | 4.2
O=C(Cc1ccc(S(=O)(=O)N2CCCC2)s1)Nc1nc2c(s1)CCCC2 | 10µM* | ? | -22.4% | -17.4
CCOC(=O)CN1C(=O)S/C(=C/c2cccc([N+](=O)[O-])c2O)C1=O | ? | -4.0% | nt | nt
CCN(CC)CCNC(=O)CCn1c(=S)[nH]c2cc3c(cc2c1=O)OCO3 | 16.8% | -11.5% | -14.7% | -1.2
O=C(O)CCC(=O)Nc1cc(C(F)(F)F)cc(C(F)(F)F)c1 | 7.8% | 14.7% | nt | nt
COc1ccccc1NS(=O)(=O)c1cc(Cl)ccc1OC | 6.7% | -1.7% | -15.5% | -113.7*
Cc1cc(C(=O)N/N=C(\CCC(=O)O)c2cccs2)c2ccccc2n1 | 25.1µM* | 24.5% | nt | nt
O=C(CCn1cccc1)NCc1ccc2c(c1)OCO2 | -2.1% | 1.1% | 20µM* | 4.5
CSCCC(=O)Nc1nc(-c2ccccn2)cs1 | 28.2µM* | ? | nt | nt
COc1ccc(CCNC(=O)C(=O)N/N=C/c2cccs2)cc1OC | 8.1% | 1.3% | nt | nt
O=C(OCC(=O)N1CCN(C(=O)c2ccco2)CC1)c1sc2cc(F)ccc2c1Cl | 28.2µM* | 2.0% | -22.9% | -2.9
O=C1CC(N2CCC(c3nc4ccccc4[nH]3)CC2)C(=O)N1c1cccc(F)c1 (stereo unspecified) | 11.2µM* | 2.0% | nt | nt
Cc1ccc(N=Cc2cc(Br)cc(Cl)c2O)cc1 | 12.6% | -18.1% | nt | nt
Cc1ccc(N2C(=O)c3ccc(C(=O)N4CCN(Cc5ccccc5)CC4)cc3C2=O)cc1 | nt | -6.1% | nt | nt
O=C(O)CC12C[C@H]3C[C@@H](CC(O)(C3)C1)C2 | 2.2%[13.5 µM] | nt | -9.1% | nt
O=C(Cc1cccs1)N1CCCC(c2nc3c(nnn3Cc3cccc(Cl)c3)c(=O)[nH]2)C1 (stereo unspecified) | -8.5% | -1.4% | 6.31µM* | -10.6
CC(C)c1cc(C(=O)Nc2cc(Br)ccc2O)no1 | 3.7% | 0.9% | 8.91µM* | 34.3
O=C(NC12CC3CC(CC(C3)C1)C2)c1ccc(N2CCNCC2)c([N+](=O)[O-])c1 | -15.5% | 2.5% | nt | nt
CCOc1ccc(Br)cc1S(=O)(=O)NCc1ccc(S(N)(=O)=O)cc1 | 18.3% | -19.7% | nt | nt
COc1ccc(/C=C/CN2CCCC(CO)(Cc3cccc(Cl)c3)C2)cc1 (stereo unspecified) | 20µM* | -20.1% | nt | nt
C[C@@]1(O)CCOC(=O)C1 | 1.5%[20.9 µM] | -0.4%[25.5 µM] | -0.9% | nt
CCOC(=O)Nc1sc2c(c1C(=O)OCC)CCC2 | ? | 1.4% | -19.7% | 12.6
CN1CCN(c2ccccc2NC(=O)c2ccc(F)cc2)CC1 | nt | 1.9% | nt | nt
CCCCc1nnc(NC(=O)COC)s1 | -2.8% | -0.4% | nt | nt
CCNS(=O)(=O)c1ccc(NC(=O)c2ccc(Cn3cc([N+](=O)[O-])cn3)o2)cc1 | 18.9µM* | 5.4% | nt | nt
SMILES | ALDH1A1 block | KDM4E inh | HPGD block | PNC assembly inh
CC(C)OCC(O)CS(=O)(=O)Cc1ccccc1 (stereo unspecified) | 12.7% | 5.8% | 12.6µM* | 33.0
CC(Oc1ccc(Cl)cc1Cl)C(=O)Nn1cnnc1 (stereo unspecified) | 4.8% | 2.6% | 4.4% | -118.9*
Cc1cc(C)c2nc(-c3ccccn3)cc(C(=O)Nc3cc(C)on3)c2c1 | ? | ? | ? | -86.5*
N#Cc1c(SCC(=O)OCc2ccccc2)nsc1SCC(=O)OCc1ccccc1 | -4.5% | 8.0% | -7.1% | -100.5*
CC(C)CN(C(=O)CN1CCC(C)CC1)c1c(N)n(CC(C)C)c(=O)[nH]c1=O | 11.4% | 7.0% | nt | nt
COc1ccc(S(=O)(=O)CCC(=O)Nc2cc(C)ccc2OC)cc1 | 25.1µM* | -0.1% | nt | nt
CCSc1nnc(NC(=O)c2cc(OC)c(OC)c(OC)c2)s1 | -1.9% | -8.6% | nt | nt
CN(C)/C=C(\C#N)C(=O)N/N=C/c1ccccc1 | ? | -12.0% | nt | nt
Cc1nc(NCC2CCCO2)[nH]c(=O)c1CCC(C)C (stereo unspecified) | 2.0% | -4.7% | -12.6% | 53.3
Cc1ccc(S(=O)(=O)Cn2nnnc2CN(Cc2ccco2)CC2CCCO2)cc1 (stereo unspecified) | ? | 3.7% | -0.5% | 0.4
CN(C(=O)CSCC(=O)O)C1CCCCC1 | 2µM* | -2.2% | -10.4% | ?
Cc1nsc(Nc2ccc([N+](=O)[O-])cc2)c1C#N | ? | -11.7% | nt | nt
O=C(NC(=S)N1CCCc2ccccc21)c1ccc(Cl)cc1 | -173.7% | 8.6% | ? | -107.1*
Cc1nn(Cc2ccccc2)c(C)c1NC(=O)CSc1nc(C2CC2)nc2c1cnn2-c1ccccc1 | 3.8% | 3.9% | -24.0% | -87.6*
CCCCC/C=C\C/C=C\C/C=C\CCCCCCC(=O)NCCCC(=O)O | -1.9% | ? | 2.7% | nt
CC1CCN(C(=O)COc2cccc3c2CCN(Cc2ccccc2)C3=O)CC1 | 28.2µM* | 5.5% | nt | nt
Cc1ccc(C)c(NC(=O)C(Sc2nnc(-c3cccs3)o2)c2ccccc2)c1 (stereo unspecified) | ? | -1.3% | nt | ?
CS(=O)(=O)Nc1ccccc1C(=O)N1CCN(c2ccccc2)CC1 | -4.2% | 4.3% | 0.0% | 39.6
COc1ccc(CC(=O)OCc2nnc(-c3ccccc3)o2)cc1 | 4.9% | 11.7% | nt | nt
Cc1ccc2oc(-c3ccccc3)c(O)c(=O)c2c1 | -0.5% | 14.1µM* | -4.5% | nt
C/C(=N\NC(=O)CC#N)C1COc2ccccc2O1 (stereo unspecified) | 5.1% | -0.9% | nt | nt
Cc1ccccc1NC(=S)Nc1cccc2cnccc12 | ? | -15.5% | nt | nt
Cc1[nH]nc(N=CC2=C(O)CC(C)(C)CC2=O)c1-c1ccccc1 | 28.2µM* | -21.0% | -16.8% | ?
CCOc1ccccc1C(=O)Nc1ccccc1-c1ccccc1 | ? | -14.5% | -4.0% | 20.0
COC(=O)CN1C(=O)C(O)(CC(=O)c2ccc(C)cc2)c2cc(Br)ccc21 (stereo unspecified) | 20µM* | -6.9% | -11.7% | -4.6
SMILES | ALDH1A1 block | KDM4E inh | HPGD block | PNC assembly inh
CN(Cc1ccco1)c1ncncc1-c1ccc2c(c1)OCO2 | 1.7% | nt | nt | nt
CC(=O)Nc1ccc(S(=O)(=O)N(C)CC(=O)OCC(=O)N2CCc3ccccc32)cc1 | 8.91µM* | -8.4% | -11.5% | -3.3
O=C(c1ccco1)N1CCN(C(=O)c2cccc3c2C(=O)N(C2CCCCC2)C3)CC1 | 10µM* | -5.9% | -1.4% | -4.8
O=C(NCCO)c1ccc(-n2c(=O)c(=O)[nH]c3ccccc32)cc1 | -1.8% | nt | -6.4% | nt
CCOCCCNC(=O)c1cc2c(=O)n3cccc(C)c3nc2n1C | ? | ? | ? | -115.7*
N/C(=N\OC(=O)c1cccc(F)c1)c1ccccc1 | -11.7% | 3.7% | -16.6% | 28.7
COc1ccccc1-c1cncnc1N1CCN(C)CC1 | 1.1% | nt | nt | nt
Cc1ccc(S(=O)(=O)N(CC(=O)N2CCC(C(N)=O)CC2)c2cccc(C(F)(F)F)c2)cc1 | 12.6µM* | -0.7% | -12.1% | 8.9
COC(=O)[C@@]1(Cc2ccccc2)[C@H]2c3cc(C(=O)N(C)C)n(Cc4ccc(S(C)(=O)=O)cc4)c3C[C@H]2CN1C(=O)c1ccccc1 | -9.3% | -2.5% | -9.2% | nt
O=C(NCCOc1nc(N2CCCCC2)nc(N2CCOCC2)n1)Nc1ccccc1 | 8.91µM* | 13.4% | -7.8% | -106.5*
N#Cc1cc(NC(=O)c2ccc(F)cc2)c(=O)n2c1[nH]c1ccccc12 | 0.4% | ? | nt | nt
COC(CNC(=O)c1ccc2c(c1)nc(C)n2-c1ccc(F)c(F)c1)OC | -4.8% | -4.4% | 11.2µM* | -91.0*

Screening results (PubChem)
